Assay outcomes: PubChem BioAssay, several laboratories
VLA-4 inh: inhibition in a human VLA-4 binding assay; inhibition, % (about 7 µM as worked out from the volumes in the protocol); AID 2557; VLA-4 expressing cells, ligand binding flow cytometry; P13612; 330,000 compounds, 0.2% hits; in the data active = inhibition above about 50%
Platelet DG rel: platelet dense granule release activity; inhibition, %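 (compounds screened at 7.5 µM in platelet-rich plasma)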; 300,000 compounds, 0.22% hits; human platelet-rich plasma, SFLLRN dense granule ATP release, luminescence; AID 1663;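 active = mean replicate score, as percent of positive control, at or above 50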
AI-2 QS modul: Vibrio harveyi AI-2 quorum sensing modulation; Vibrio harveyi JMH597 AI-2 luminescence/OD600 ratio, 9 h; stronger effect = lower value; strain lacks LuxN and CqsS sensors; 0 = neutral-control median; activity change, % at 7.5 µM; 300,000 compounds, 0.4% hits; AID 2094; in the data active = activity change below about -75%, passing the limit was not always enough;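 also: luminescence divided by OD600 gain over 9 h not by final OD600 alone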
CHT allo act: allosterically activates the human high affinity choline transporter. Q9GZV3. CHT-expressing cells, membrane potential dye, choline EC20; stronger effect = higher value; LV-AA mutant CHT in HEK293 cells. B-score at 10 µM. 310,000 compounds, 0.49% hits;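 active = initial fluorescence not abnormally high and integrated response B-score, plate-corrected, over 3 SD above library mean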
Target sequence (Q9GZV3 whole entry, looked up): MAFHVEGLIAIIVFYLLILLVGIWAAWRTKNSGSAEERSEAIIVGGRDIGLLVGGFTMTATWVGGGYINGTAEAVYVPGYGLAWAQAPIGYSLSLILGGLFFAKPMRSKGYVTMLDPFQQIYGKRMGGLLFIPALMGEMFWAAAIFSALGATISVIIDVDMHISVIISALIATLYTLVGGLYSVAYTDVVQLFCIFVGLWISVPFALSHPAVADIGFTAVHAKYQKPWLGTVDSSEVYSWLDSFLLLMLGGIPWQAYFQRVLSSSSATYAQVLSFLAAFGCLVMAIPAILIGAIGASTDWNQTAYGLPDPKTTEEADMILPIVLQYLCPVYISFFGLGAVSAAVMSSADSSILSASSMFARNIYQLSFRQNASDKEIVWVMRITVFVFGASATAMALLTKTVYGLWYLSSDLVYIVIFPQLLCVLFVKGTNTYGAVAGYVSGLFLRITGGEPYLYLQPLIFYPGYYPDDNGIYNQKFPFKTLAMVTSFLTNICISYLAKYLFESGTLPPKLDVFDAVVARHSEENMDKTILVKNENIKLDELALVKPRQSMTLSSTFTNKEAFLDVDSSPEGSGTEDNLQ
CHT inh: human CHT choline transport inhibition; CHT-expressing cells, membrane potential dye, choline response; stronger effect = lower value; B-score at 10 µM; 310,000 compounds, 0.86% hits; AID 488975;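 active = B-score over 3 SD under the library average, and starting fluorescence ratio not unusually high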;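 also: choline stimulus applied at its EC90 after an EC20 pre-addition; B-score computed on integrated fluorescence ratio after choline addition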
HIF act: HIF pathway transcriptional activation; U2OS HRE-luciferase reporter, luminescence; normalized: DMSO 0%, desferrioxamine 100%; activation, % at 7.5 µM (by protocol); 300,000 compounds, 0.32% hits; AID 1910;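 active = mean activation of at least 10% of the iron chelator positive control signal, with at least half of replicates also reaching 10%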
CHT activ conf: confirmation of human choline transporter (CHT) activators; CHT-expressing cells, membrane potential dye fluorescence (FDSS); % of choline EC20–EC90 response window; HEK293 expressing CHT LV-AA mutant; choline added at its EC20; 2,500 compounds, 91% hits; shares compounds with CHT allo act; activation, % at 10 µM;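 active = primary screen active, with duplicate mean activation above negative control mean plus 3 SD, cut at about 11% in these data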
HEK293 MP dye: activity in parental HEK293 cells lacking CHT; shares compounds with CHT allo act; membrane potential dye fluorescence (FDSS); measured after EC20 choline addition; ratio readout change at 10 µM, hits read low; 2,500 compounds, 62% hits;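 active = duplicate-averaged ratio beyond 3 SD from buffer wells, up or down, though filed actives are nearly all decreases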
The depositor's hits bear a star. This is a sample that favours compounds with a hit; in the whole collection about 2.2% have one here.

Screening CC(C)(C)n1nnnc1C(c1ccncc1)N1CCCCCC1 (stereo not drawn) returned VLA-4 inh 15.1, Platelet DG rel 12.7, AI-2 QS modul -2.7, CHT allo act inactive, CHT inh inactive and HIF act 0.2.
Screening COc1ccc(-c2sc3cc4c(cc3c2-c2ccc3c(c2)OCCO3)OCO4)cc1 returned VLA-4 inh 11.4.
COC(=O)CNC(c1ccccc1)c1cc(Br)ccc1NC(=O)CNC(=O)OCc1ccccc1 (stereo not drawn) was read as VLA-4 inh 17.8, Platelet DG rel 6.6, AI-2 QS modul 18.7, CHT allo act 6.27*, CHT inh inactive, HIF act -0.2, CHT activ conf 46.6* and HEK293 MP dye inactive.
For Nc1cc(N)cc(C(=O)OCC(=O)Nc2cc(S(=O)(=O)N3CCCCC3)ccc2Cl)c1 the results were VLA-4 inh 5.5, Platelet DG rel -20.5, AI-2 QS modul 7.4, CHT allo act inactive, CHT inh inactive and HIF act 0.2.
Cc1ccccc1OCC(O)CNC1CCC(NCC(O)COc2ccccc2C)CC1 (stereo not drawn) was read as VLA-4 inh 38.9, Platelet DG rel 2.5, AI-2 QS modul 43.8, CHT allo act inactive, CHT inh inactive, HIF act -0.8, CHT activ conf 21.3* and HEK293 MP dye inactive.
`O=C(O)CSCC(=O)N1CCN(c2ccnc3cc(Cl)ccc23)CC1` gave VLA-4 inh 25.3, Platelet DG rel -10.8, AI-2 QS modul 30.5, CHT allo act inactive, CHT inh inactive and HIF act -56.7.
`Cc1cc(Oc2ccc(C)c(Cl)c2)nc(SCC(=O)c2ccccc2)n1` gave VLA-4 inh 12.8, Platelet DG rel 0.8, AI-2 QS modul 21.0, CHT allo act 7.17*, CHT inh inactive, HIF act -0.3, CHT activ conf 56.4* and HEK293 MP dye inactive.
`Cc1[nH]n(-c2ccccc2)c(=O)c1C(=O)c1ccccc1` gave VLA-4 inh -3.0, Platelet DG rel -10.2, AI-2 QS modul 3.3, CHT allo act inactive, CHT inh inactive and HIF act -0.5.
CCC1CCC2(CC1)NC(=O)N(CC(=O)N1CCc3ccccc31)C2=O (stereo not drawn) was read as VLA-4 inh 3.6.
Screening O=c1[nH]c(-c2ccccc2)c(-c2ccccc2)nc1[N+](=O)[O-] returned VLA-4 inh 16.2, Platelet DG rel 21.8, AI-2 QS modul 6.4, CHT allo act inactive, CHT inh inactive and HIF act -2.2.
COC(=O)CSc1nnc(Cc2cc(=O)[nH]c(=O)[nH]2)n1-c1cccc(OC)c1 was read as VLA-4 inh 12.8, Platelet DG rel -3.4, AI-2 QS modul 13.1, CHT allo act inactive, CHT inh inactive and HIF act -0.3.
Screening COc1ccc(Cl)cc1C(=O)N1CCC2(CC1)CC(=O)c1ccccc1O2 returned VLA-4 inh 12.7, Platelet DG rel 2.8, AI-2 QS modul 14.8, CHT allo act 9.62*, CHT inh inactive, HIF act 0.1, CHT activ conf 4.2 and HEK293 MP dye inactive.
For O=C1C2CC=C(Cl)CC2C(=O)N1CCC[n+]1cccc2ccccc21 (stereo not drawn) the results were VLA-4 inh 14.8, Platelet DG rel 3.5, AI-2 QS modul 16.9, CHT allo act inactive, CHT inh inactive, HIF act 0.7, CHT activ conf 50.1* and HEK293 MP dye -25*.
